Data from PubChem BioAssay (NCI).
This is part of a sample that, as a whole, favours compounds with a hit. Of some 83,000 tested, about 20% had one in any assay.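 Plates (96-well) were seeded with cells, treated with compound at one concentration, and incubated for 48 hours before percent growth was determined.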 Unmarked numbers belong to inactive results. Active and inactive are the calls of the source. The calls were made as follows: active = growth percent below 10; inactive = the rest.

Columns and labels:
Experiment in all cases: NCI-60 one-dose screen, 48 h (100 = growth as untreated, 0 = no growth, -100 = all killed)
Details in all cases: 10 µM unless noted
HCT-15 colon = tested on: HCT-15 colon
HT29 colon = tested on: HT29 colon
SNB-75 CNS = tested on: SNB-75 CNS
SNB-19 CNS = tested on: SNB-19 CNS
U251 CNS = tested on: U251 CNS
PC-3 prostate = tested on: PC-3 prostate
SK-MEL-5 melanoma = tested on: SK-MEL-5 melanoma
UACC-62 melanoma = tested on: UACC-62 melanoma
SK-MEL-28 melanoma = tested on: SK-MEL-28 melanoma
SK-MEL-2 melanoma = tested on: SK-MEL-2 melanoma
EKVX NSCLC = tested on: EKVX NSCLC
SN12C renal = tested on: SN12C renal
UO-31 renal = tested on: UO-31 renal
TK-10 renal = tested on: TK-10 renal
ACHN renal = tested on: ACHN renal
CAKI-1 renal = tested on: CAKI-1 renal
MOLT-4 leukemia = tested on: MOLT-4 leukemia
CCRF-CEM leukemia = tested on: CCRF-CEM leukemia
A498 renal = tested on: A498 renal

| SMILES | growth (HCT-15 colon) | growth (HT29 colon) | growth (SNB-75 CNS) | growth (SNB-19 CNS) | growth (U251 CNS) | growth (PC-3 prostate) | growth (SK-MEL-5 melanoma) | growth (UACC-62 melanoma) | growth (SK-MEL-28 melanoma) | growth (SK-MEL-2 melanoma) | growth (EKVX NSCLC) | growth (SN12C renal) | growth (UO-31 renal) | growth (TK-10 renal) [%] | growth (ACHN renal) | growth (CAKI-1 renal) | growth (MOLT-4 leukemia) | growth (CCRF-CEM leukemia) | growth (A498 renal) [%] |
| --- | --- | --- | --- | --- | --- | --- | --- | --- | --- | --- | --- | --- | --- | --- | --- | --- | --- | --- | --- |
| Cn1c(-c2c(N)n(CCCN3CCOCC3)c3nc(C#N)c(C#N)nc23)nc2ccccc21 | 67.1% | 68% | 38.4% | 76.1% | 67.8% | 35.5% | 92.9% | 77.2% | 59.1% | 109% | 66.3% | 40.5% | 12.4% | 46.8 | -79.1% (active) | 57.6% | 31.5% |  |  |
| COc1ccc(C(=O)NNc2nc(Cl)nc(N3CCN(C(c4ccccc4)c4ccccc4)CC3)n2)cc1 | -37% (active) | -57.3% (active) | 61.5% | 45.4% | 71.4% | -13.3% (active) | 90.7% | 33.1% | 53.9% | 48.8% | 82.4% | 21.1% | 87% | 95 | 22.8% | 21.2% | -39.2% (active) | -8.69% (active) |  |
| CSc1nc2sc3cccc(Cl)c3n2c(=N)c1C#N | 111% | 113% | 103% | 109% | 95.6% | 90.8% | 95.4% | 90% |  | 105% | 90.1% | 101% | 68.5% | 123 | 95% | 86.8% | 90% | 86% | 56.2 |
| CCOC(=O)[C@@H](C)C[C@H](Cc1ccccc1)NC(=O)c1csc([C@@H](C[C@H](C(C)C)N(C)C(=O)[C@@H](NC(=O)[C@H]2C[C@H](O[Si](C)(C)C(C)(C)C)CCN2C)C(C)C)OC(C)=O)n1 | -6.05% [9.25 µM] (active) | -71.7% [9.25 µM] (active) | 7.94% [9.25 µM] (active) | 5.09% [9.25 µM] (active) | -17.3% [9.25 µM] (active) | 6.78% [9.25 µM] (active) | -14.5% [9.25 µM] (active) | 4.13% [9.25 µM] (active) | 24.2% [9.25 µM] | -21.2% [9.25 µM] (active) | 24.1% [9.25 µM] | 3.13% [9.25 µM] (active) | 8.06% [9.25 µM] (active) |  | 5.74% [9.25 µM] (active) | 15.9% [9.25 µM] | 1.33% [9.25 µM] (active) | 0.176% [9.25 µM] (active) |  |
| COc1cc2c(cc1OC)C(=O)/C(=C/c1cc(C)c(O)c(C)c1)S2 | 18.7% | 83.2% | 24% | 38.7% | 27.2% | 38.4% | 21.3% | 43.3% | 65% | 42.6% | 40.8% | 50.4% | 54.8% | 66 | 45.3% | 43.9% | 24.5% | 17.1% |  |
| COc1ccc(C/C(C)=C(/c2ccc(OCCCN(C)C)cc2)c2ccc(OC(C)=O)cc2)cc1 | 19.3% | 4.9% (active) | 74.1% | 82.3% | 61.7% | 79.3% | 69.6% | 51.3% | 2.23% (active) | 101% | 80.9% | 80.8% | 62.2% | 98.9 | 85% | 81.6% | 55.9% | 63.1% |  |
| Cc1cc(C(=O)/C=C/c2ccc[nH]2)ccc1-n1ccc(C(F)(F)F)n1 | 84.1% | 89.9% | 63.2% | 85.1% | 25.9% | 6.59% (active) | 98.2% | 84% | 100% | 96.5% | 87.4% | 63.4% | -92.1% (active) | 95.6 | 98.9% | 83.8% | 70.6% | 13.1% |  |
| CC1(C)CC[C@]2(C(=O)O)CC[C@]3(C)C(=CC[C@@H]4[C@@]5(C)Cc6c([nH]c7ccccc67)C(C)(C)[C@@H]5CC[C@]43C)[C@@H]2C1 | 21.3% | 27.2% | 49.4% | 60% | 25.7% | 42.7% | 73.7% | 63.7% | 83.2% | 72.6% | 34.3% | 42.8% | 32.7% | 31.3 | 18.2% | 17.5% | 32.3% | 30.6% |  |
